PubChem BioAssay (Tox21)
Inconclusive results are not listed. A structure can be active in one record and inactive in another. Active and inactive are the calls of the source. Calls come from the whole dose curve.

Experiments:
[1] = molecular target: Acetylcholinesterase (Homo sapiens) (UniProt P22303); test: Acetylcholinesterase (AChE) small molecule antagonists: colormetric cell-based qHTS assay (AID 1347395); note: nearly all actives have a fitted effect of over 30% in size; note: potency is the fitted concentration of half-maximal effect
Chain of Acetylcholinesterase (Homo sapiens) (P22303 whole entry, looked up): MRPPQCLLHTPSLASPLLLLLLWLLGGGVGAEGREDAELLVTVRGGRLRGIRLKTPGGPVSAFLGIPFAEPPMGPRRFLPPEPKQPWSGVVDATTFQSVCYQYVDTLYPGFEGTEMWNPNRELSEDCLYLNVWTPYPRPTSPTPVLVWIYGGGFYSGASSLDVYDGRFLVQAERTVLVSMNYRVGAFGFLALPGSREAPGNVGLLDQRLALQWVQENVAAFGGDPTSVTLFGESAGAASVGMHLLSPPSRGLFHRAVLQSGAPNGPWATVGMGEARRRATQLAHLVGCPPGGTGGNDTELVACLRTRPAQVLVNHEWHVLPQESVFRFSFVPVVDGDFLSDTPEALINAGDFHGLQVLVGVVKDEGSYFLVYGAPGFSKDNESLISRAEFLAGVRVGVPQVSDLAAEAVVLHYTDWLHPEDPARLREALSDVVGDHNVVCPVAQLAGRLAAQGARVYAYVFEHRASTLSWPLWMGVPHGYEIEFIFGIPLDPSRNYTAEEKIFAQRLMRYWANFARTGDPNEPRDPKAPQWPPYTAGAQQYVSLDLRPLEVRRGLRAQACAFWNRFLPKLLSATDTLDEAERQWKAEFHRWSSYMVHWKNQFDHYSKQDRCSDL
Outline: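 After overnight attachment at 37 C, SH-SY5Y cells get 30 min compound exposure; detection cocktail (acetylthiocholine, DTNB) then incubates 90 min at 37 C, and absorbance reflects AChE-generated thiocholine.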

[2] = molecular target: Acetylcholinesterase (Homo sapiens) (UniProt P22303); test: Acetylcholinesterase (AChE) small molecule antagonists: enzyme-based qHTS assay (AID 1347397); details: Potency: AChE enzyme activity inhibition; outcome: AChE enzyme activity inhibition; note: nearly all actives have a fitted effect of over 55% in size; note: potency is the fitted concentration of half-maximal effect
Outline: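 First, recombinant human AChE (50 mU/mL as dispensed) received test compound or DMSO. Second, plates stood 30 min at room temperature. Third, DTNB and acetylthiocholine were added, followed by 10 min at room temperature and colorimetric detection.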

[3] = molecular target: Acetylcholinesterase (Homo sapiens) (UniProt P22303); test: Acetylcholinesterase (AChE) small molecule antagonists: fluorescence cell-based qHTS assay (AID 1347398); details: Potency: AChE activity; outcome: AChE activity; note: nearly all actives have a fitted effect of over 50% in size
Outline: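 Homogeneous quantitative HTS format. SH-SY5Y cells seeded at 2,000 per well settle overnight at 37 C. Compound pretreatment runs 30 min (37 C, 5% CO2); substrate/probe mix then reacts 40 min at RT before reading 490/520 nm.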

[4] = molecular target: Acetylcholinesterase (Homo sapiens) (UniProt P22303); test: Acetylcholinesterase (AChE) small molecule antagonists: enzyme-based qHTS assay with human liver microsomes (AID 1347399); details: Potency: qHTS inhibition; outcome: qHTS inhibition; note: nearly all actives have a fitted effect of over 60% in size
Outline: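 Recombinant human AChE (50 mU/mL in the enzyme mix) and human liver microsomes (0.25 mg/mL final) were preincubated with compound and NADPH (0.25 mg/mL final) for 30 min at 37 C. Acetylthiocholine/DTNB was then added; thiocholine was read colorimetrically after 10 min at room temperature.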
% is set by controls: 0 for no effect and ±100 for the full control effect.

CCC1CO1 (stereo not given)
inactive: Potency [1] | Potency [2] | Potency [3] | Potency [4]

COc1nc(C)nc(N)n1
inactive: Potency [1] | Potency [2] | Potency [3] | Potency [4]

FC(F)(F)C(F)(F)C(F)(F)C(F)(F)C(F)(F)C(F)(F)C(F)(F)C(F)(F)C(F)(F)C(F)(F)F
inactive: activity, negative = inhibition [1] 0.771% [at 10.5 µM] | activity change, negative = inhibition [2] 1.63% [at 10.5 µM] | activity change, negative = inhibition [3] 1.44% [at 10.5 µM] | activity change, negative = inhibition [4] 1.12% [at 10.5 µM]

Cn1ccnc1
inactive: Potency [1] | Potency [2] | Potency [3] | Potency [4]

CCCCCCCC
inactive: Potency [1] | Potency [2] | Potency [3] | Potency [4]

CN(C)Cc1ccccc1O
inactive: Potency [1] | Potency [2] | Potency [3] | Potency [4]

O=C(O)c1cccc(C[C@@H]2COc3ccc(OCc4nc5cc(F)ccc5s4)cc3[C@@H]2O)c1
inactive: Potency [1] | Potency [2] | Potency [3] | Potency [4]

CC(C)CC(=O)C1C(=O)c2ccccc2C1=O
inactive: Potency [1] | Potency [2] | Potency [3] | Potency [4]

C#Cc1ccc(-c2ccccc2F)cc1
inactive: Potency [1] | Potency [2] | Potency [3] | Potency [4]

CC1CN(c2ccccc2)NC1=O (stereo not given)
inactive: Potency [1] | Potency [2] | Potency [3] | Potency [4]

CCCC[C@H]1CN(CC2CCOCC2)C(=O)OC12CCN(C1(C)CCN(C(=O)c3c(C)ncnc3C)CC1)CC2
inactive: Potency [1] | Potency [2] | Potency [3] | Potency [4]

COC(=O)c1cc(Cl)c(NC(C)=O)cc1OC
active: Potency [1] 27.5 µM
inactive: Potency [2] | Potency [3] | Potency [4]

O=C(O)CP(=O)(O)O
inactive: Potency [1] | Potency [2] | Potency [3] | Potency [4]

CN(C)C
inactive: Potency [1] | Potency [2] | Potency [3] | Potency [4]

CCOC(=O)COC(=O)c1ccccc1C(=O)OCC
inactive: Potency [1] | Potency [2] | Potency [3] | Potency [4]

CC(C)(C)c1ccc(C(=O)CCCCl)cc1
inactive: Potency [1] | Potency [2] | Potency [3] | Potency [4]

C=C[Si](OC(C)=O)(OC(C)=O)OC(C)=O
inactive: Potency [1] | Potency [2] | Potency [3] | Potency [4]

CCCCCCCOC(=O)c1ccc(O)cc1
inactive: Potency [1] | Potency [2] | Potency [3] | Potency [4]

Cc1cnc(NC(=O)C2=C(O)c3ccccc3S(=O)(=O)N2C)s1
inactive: Potency [1] | Potency [2] | Potency [3] | Potency [4]

CC1=NN(c2cc(S(=O)(=O)O)ccc2Cl)C(=O)C1N=Nc1ccccc1 (stereo not given)
inactive: Potency [1] | Potency [2] | Potency [3] | Potency [4]

O=S(O)O
inactive: activity, negative = inhibition [1] 0.406% [at 23.6 µM] | activity change, negative = inhibition [2] -0.777% [at 23.6 µM] | activity change, negative = inhibition [3] 0.464% [at 23.8 µM] | activity change, negative = inhibition [4] -0.486% [at 23.6 µM]

CC(CC(C)(C)C)CC(C)(C)CC(C)(C)C (stereo not given)
inactive: Potency [1] | Potency [2] | Potency [3] | Potency [4]

CCOc1ccccc1C(N)=O
inactive: Potency [1] | Potency [2] | Potency [3] | Potency [4]

CC(C)CCCCCCc1ccc(OCCOCCO)cc1
inactive: Potency [1] | Potency [2] | Potency [3] | Potency [4]

Clc1cccc(C(c2ccc3nc[nH]c3c2)n2ccnc2)c1 (stereo not given)
inactive: Potency [1] | Potency [2] | Potency [3] | Potency [4]

S=c1nc[nH]c2nc[nH]c12
inactive: Potency [1] | Potency [2] | Potency [3] | Potency [4]

O=C1OC2(c3ccccc31)c1cc(I)c(O)c(I)c1Oc1c2cc(I)c(O)c1I
inactive: Potency [3] | Potency [4]
40.4 µM (active) and inactive: Potency [2]
36 µM (active) and inactive: Potency [1]

Cc1ccc(S(=O)(=O)O)cc1C
inactive: Potency [1] | Potency [2] | Potency [3] | Potency [4]

Cc1occc1S
inactive: Potency [1] | Potency [2] | Potency [3] | Potency [4]

CC(C)CCOC(=O)c1ccccc1
inactive: Potency [1] | Potency [2] | Potency [3] | Potency [4]

Cc1cc(=O)[nH]c(C(C)C)n1
inactive: Potency [1] | Potency [2] | Potency [3] | Potency [4]

C=CC(=O)OCC1CC2CC1C1CCC(COC(=O)C=C)C21 (stereo not given)
inactive: Potency [1] | Potency [2] | Potency [3] | Potency [4]

O=C(Cl)c1ccc(F)c(Cl)c1
inactive: Potency [1] | Potency [2] | Potency [3] | Potency [4]

C=C(C)C(=O)OCC(C)C
inactive: Potency [1] | Potency [2] | Potency [3] | Potency [4]

CC(CC(C#N)(c1ccccc1)C(C)C)N(C)C (stereo not given)
inactive: Potency [1] | Potency [2] | Potency [3] | Potency [4]

CCn1cc(C(=O)O)c(=O)c2cc(F)c(N3CCNCC3)cc21
inactive: Potency [1] | Potency [2] | Potency [3] | Potency [4]

CC1(C)[C@@H](O[C@H]2O[C@H](C(=O)O)[C@@H](O)[C@H](O)[C@H]2O[C@@H]2O[C@H](C(=O)O)[C@@H](O)[C@H](O)[C@H]2O)CC[C@]2(C)[C@H]3C(=O)C=C4[C@@H]5C[C@@](C)(C(=O)O)CC[C@]5(C)CC[C@@]4(C)[C@]3(C)CC[C@@H]12
inactive: Potency [1] | Potency [2] | Potency [3] | Potency [4]

Nc1ccc(S(=O)(=O)Nc2nccs2)cc1
inactive: Potency [1] | Potency [2] | Potency [3] | Potency [4]

c1ccc(Sc2ccccc2)cc1
inactive: Potency [1] | Potency [2] | Potency [3] | Potency [4]

O=C(O)c1ccc2cc(O)ccc2c1
inactive: Potency [1] | Potency [2] | Potency [3] | Potency [4]

NS(=O)(=O)c1cc2c(cc1Cl)NCNS2(=O)=O
inactive: Potency [1] | Potency [2] | Potency [3] | Potency [4]

CCOC(N)=O
inactive: Potency [1] | Potency [2] | Potency [3] | Potency [4]

COC(=O)/C=C/c1ccccc1
inactive: Potency [1] | Potency [2] | Potency [3] | Potency [4]

Cn1cccc1
inactive: Potency [1] | Potency [2] | Potency [3] | Potency [4]

CCC(C)(CCC(C)C)C(=O)[O-].CCC(C)(CCC(C)C)C(=O)[O-].[Zn+2] (stereo not given)
inactive: Potency [1] | Potency [2] | Potency [3] | Potency [4]

O=S(=O)(O)c1cc(O)c(O)c(S(=O)(=O)O)c1
inactive: Potency [1] | Potency [2] | Potency [3] | Potency [4]

CC(C)CNCC(C)C
inactive: Potency [1] | Potency [2] | Potency [3] | Potency [4]

OC[C@H]1O[C@@H](O[C@H]2[C@H](O)[C@@H](O)[C@H](O)O[C@@H]2CO)[C@H](O)[C@@H](O)[C@H]1O
inactive: Potency [1] | Potency [2] | Potency [3] | Potency [4]

CCCC1CCC(=O)O1 (stereo not given)
inactive: Potency [1] | Potency [2] | Potency [3] | Potency [4]

CCC(COC(=O)CCS)(COC(=O)CCS)COC(=O)CCS
inactive: Potency [1] | Potency [2] | Potency [3] | Potency [4]

CCCCNS(=O)(=O)c1ccc(C)cc1
inactive: Potency [1] | Potency [2] | Potency [3] | Potency [4]

CCc1ccc(C(c2ccc(CC)cc2)C(Cl)Cl)cc1
inactive: Potency [1] | Potency [2] | Potency [3] | Potency [4]

CCC(=O)O[C@H]1[C@H](O[C@@H]2[C@@H](C)[C@H](O[C@H]3C[C@@](C)(OC)[C@@H](O)[C@H](C)O3)[C@@H](C)C(=O)O[C@H](CC)[C@@](C)(O)[C@H](O)[C@@H](C)C(=O)[C@H](C)C[C@@]2(C)O)O[C@H](C)C[C@@H]1N(C)C
inactive: Potency [1] | Potency [2] | Potency [3] | Potency [4]

CC(=O)Oc1ccc2c(c1)CC[C@@H]1[C@@H]2CC[C@]2(C)[C@@H](O)CC[C@@H]12
inactive: Potency [1] | Potency [2] | Potency [3] | Potency [4]

CCOC(=O)c1cc(=O)c2c(OCC(COc3cccc4oc(C(=O)OCC)cc(=O)c34)OC(=O)[C@@H](N)CCCCN)cccc2o1
inactive: Potency [1] | Potency [2] | Potency [3] | Potency [4]

O=[N+]([O-])c1ccc(NCCO)c(OCCO)c1
inactive: Potency [1] | Potency [2] | Potency [3] | Potency [4]

C1CCCCC1
inactive: Potency [1] | Potency [2] | Potency [3] | Potency [4]

C=C(C)C1CCC(C)CC1O (stereo not given)
inactive: Potency [1] | Potency [2] | Potency [3] | Potency [4]

CCc1nnc(NS(=O)(=O)c2ccc(N)cc2)s1
inactive: Potency [1] | Potency [2] | Potency [3] | Potency [4]

O=S(=O)(O)CO
inactive: Potency [1] | Potency [2] | Potency [3] | Potency [4]
